Measured values as given in PubChem BioAssay (Tox21).
Inconclusive results are not listed. A call without a number means that no potency is given here. Activity calls are given as the source filed them. Calls come from the whole dose curve.

Target: Thyrotropin receptor (Homo sapiens) (UniProt P16473)
Experiment: qHTS assay to identify small molecule agonists of the thyroid stimulating hormone receptor (TSHR) signaling pathway (AID 1224843); note: nearly all actives have a fitted effect of over 45% in size
Settings: TSHR-HEK293 cells, cAMP HTRF, agonist mode, 30 min; series mostly up to 92.4 µM
Excerpt: National Center for Advancing Translational Sciences [NCATS]
NIH Chemical Genomics Center [NCGC]
U.S. Environmental Protection Agency [EPA]
National Institutes of Environmental Health Sciences [NIEHS]
National Toxicology Program [NTP]
U.S. Food and Drug Administration [FDA]
TSHR is the receptor for thyrotropin (thyroid stimulating hormone or TSH), a member of the glycoprotein hormone family. TSH is released by the anterior pituitary gland and is the main regulator of thyroid gland growth and development. Upon binding circulating thyrotropin, a G-protein signal cascade activates adenylyl cyclase and […] cAMP concentration is increased. cAMP is a key second messenger involved extensively in cellular signal transduction pathways associated with the majority of G-protein coupled receptors (GPCRs). The activation of these GPCRs by neurotransmitters, lipids, nucleotides, peptides and hormones results in the activation or the inhibition of plasma membrane-bound adenylate cyclase through heterotrimeric G-proteins. A cell-based TSHR assay was used to screen the Tox21 10K library for compounds that can modulate TSHR in agonist mode.
Tox21 Assay Protocol Summary:
TSHR-Hek293 cells were dispensed at 800 cells/4uL/well in 1536-well white plates using a Multidrop dispenser. […] The plates were incubated at room temperature for 30 min. 2.5 ul/well of cAMP-d2 and 2.5ul/well of anti-cAMP-cryptate was added respectively into the assay plates using a Flying Reagent Dispenser. After 1 hr incubation at room temperature, the fluorescence intensity in the plates was measured using an Envision plate reader. Each test compound was measured at 15 concentrations and in triplicates.
Potency is the fitted concentration of half-maximal effect.

Thyrotropin receptor (Homo sapiens), sequence (P16473 whole entry, looked up): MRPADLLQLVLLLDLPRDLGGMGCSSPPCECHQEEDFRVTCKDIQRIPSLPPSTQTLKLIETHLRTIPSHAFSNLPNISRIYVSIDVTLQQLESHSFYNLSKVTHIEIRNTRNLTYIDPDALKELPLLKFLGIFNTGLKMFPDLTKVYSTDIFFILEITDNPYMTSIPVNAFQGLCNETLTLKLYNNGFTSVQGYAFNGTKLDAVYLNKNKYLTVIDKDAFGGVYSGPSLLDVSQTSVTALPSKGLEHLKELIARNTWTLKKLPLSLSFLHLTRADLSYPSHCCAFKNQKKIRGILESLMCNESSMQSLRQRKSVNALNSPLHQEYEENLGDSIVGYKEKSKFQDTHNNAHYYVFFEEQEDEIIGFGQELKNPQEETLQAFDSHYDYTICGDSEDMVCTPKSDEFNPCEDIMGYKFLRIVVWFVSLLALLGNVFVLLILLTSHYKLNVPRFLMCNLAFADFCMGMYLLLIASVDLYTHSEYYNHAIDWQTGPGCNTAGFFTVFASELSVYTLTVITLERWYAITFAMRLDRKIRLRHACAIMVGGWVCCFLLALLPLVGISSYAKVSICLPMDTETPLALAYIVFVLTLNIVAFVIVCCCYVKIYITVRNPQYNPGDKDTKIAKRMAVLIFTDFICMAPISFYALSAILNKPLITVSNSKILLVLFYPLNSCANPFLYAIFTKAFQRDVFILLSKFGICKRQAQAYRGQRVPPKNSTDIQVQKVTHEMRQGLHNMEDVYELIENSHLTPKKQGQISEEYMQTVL

Row | Structure (SMILES) | Potency
1 | COc1ccc(C(=O)N2CCCC2=O)cc1 | inactive
2 | O=NN1CCN(N=O)CC1 | inactive
3 | CCCCc1ccc(O)cc1 | inactive
4 | O=C(Nc1ccccc1)N(Cc1ccc(Cl)cc1)C1CCCC1 | 48.6 µM (active)
5 | Cc1ncc(CNC(=O)N(CCCl)N=O)c(N)n1 | inactive
6 | N#CCBr | inactive
7 | c1coc(-c2nc3ccccc3[nH]2)c1 | inactive
8 | N#CCNCC#N | inactive
9 | CCOC(=O)C1(c2ccccc2)CCN(CCc2ccc(N)cc2)CC1 | inactive
10 | Clc1cccc(N2CCNCC2)c1 | inactive
11 | COc1cc(OC)nc(NC(=O)NS(=O)(=O)c2ncccc2OCC(F)(F)F)n1 | inactive
12 | CCCCCCBr | inactive
13 | CCN(CC)CCOC(=O)C(C)(c1ccccc1)c1ccccc1 | inactive
14 | CCC(C)(C)c1cc(-n2nc3ccccc3n2)c(O)c(C(C)(C)CC)c1 | inactive
15 | CCOC(=O)CP(=O)(OCC)OCC | inactive
16 | N#CC(CCc1ccc(Cl)cc1)(Cn1cncn1)c1ccccc1 (stereo not given) | 8.63 µM (active)
17 | CCS(=O)(=O)CCSP(=O)(OC)OC | inactive
18 | CCN(Cc1ccc(Cl)nc1)/C(=C/[N+](=O)[O-])NC | inactive
19 | CCC1(c2ccccc2)C(=O)N=C(O)NC1=O (stereo not given) | inactive
20 | O=[N+]([O-])c1cc(Cl)c(Cl)c(Cl)c1 | inactive

Row | Structure (SMILES) | Potency
21 | O=C1OC(CCN2CCCCC2)OC1(c1ccccc1)c1ccccc1 (stereo not given) | inactive
22 | CC1CCC(=O)O1 (stereo not given) | inactive
23 | COP(N)(=S)Oc1ccccc1C(=O)OC(C)C (stereo not given) | inactive
24 | CC1=NNC(=O)N(/N=C/c2cccnc2)C1 | inactive
25 | C1CCC(C2CCCCC2)CC1 | inactive
26 | CCCSP(=S)(OCC)Oc1ccc(Cl)cc1Cl (stereo not given) | inactive
27 | C(CCOCC1CO1)COCC1CO1 (stereo not given) | inactive
28 | Cc1nnc2n1-c1sc(CCC(=O)N3CCOCC3)cc1C(c1ccccc1Cl)=NC2 | inactive
29 | CCCSC(=O)Cl | inactive
30 | CNC(=O)O/N=C(\C)SC | inactive
31 | Nc1cc2c3c(c1)C(c1ccccc1)=N[C@@H](NC(=O)c1cccnc1)C(=O)N3CC2 | inactive
32 | CC(C)CC(N(C)C)C1(c2ccc(Cl)cc2)CCC1 (stereo not given) | inactive
33 | N#CC(O)c1ccccc1 (stereo not given) | inactive
34 | CCCCOP(=O)(O)OCCCC | inactive
35 | CNC(=O)Oc1c(C(C)(C)C)cc(C)cc1C(C)(C)C | inactive
36 | O=C(O)c1ccc2[nH]cc(CCCCN3CC=C(c4ccccc4)CC3)c2c1 | inactive
37 | CC(C)NCC(O)c1ccc(N)c(C#N)c1 (stereo not given) | 0.0021 µM (active)
38 | C[C@H]1CCC[C@H](O)CCCCCc2cc(O)cc(O)c2C(=O)O1 | inactive
39 | CC(C)CC#N | inactive
40 | C[N+](=O)[O-] | inactive
